Laboratory results as given in PubChem BioAssay AID686978 (National Center for Advancing Translational Sciences (NCATS), 2013).
The whole screen tested about 420,000 compounds, of which about 64,000 (15%) were called active. Inconclusive results (about 27%) are left out. Calls come from the whole dose curve; as a rule, active = well fitted inhibition curve with a large enough effect; inconclusive = small, poorly fitted or top-dose-only effect; inactive = flat fitted curve, though single readings scatter. The list is a sample of the results.

Assay: qHTS for Inhibitors of human tyrosyl-DNA phosphodiesterase 1 (TDP1): qHTS in cells in absence of CPT; note: nearly all actives have a fitted effect of over 55% in size
Details: DT40 Tdp1-/- hTDP1 cells, no CPT, ATP luminescence, 48 h; activity change, negative = growth inhibition: at 46.2 µM (top of the series)
Outline: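 Compound effects on proliferation are scored in DT40 Tdp1-/-;hTDP1 cells in the absence of CPT. ATP levels (CellTiter-Glo luminescence) are recorded after a ≥48 hr, 37 °C incubation.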
% is set by controls: 0 for no effect and ±100 for the full control effect; potency is the fitted concentration of half-maximal effect.

SMILES	activity change, negative = growth inhibition	Potency
CCOC(=O)N1CCN(C(=O)CSc2nc(C)nc3c2c(=O)n(C)c(=O)n3C)CC1	-1.53% (inactive)	
CC1C(=O)N(Cc2cn(Cc3ccco3)nn2)CCS(=O)(=O)N1Cc1ccc(-c2cccc(CO)c2)cc1 (stereo not drawn)		9.2 µM (active)
COC(=O)c1ccc(N2CCOCC2)c(NC(=O)c2ccc(Br)o2)c1	2.37% (inactive)	
O=C(N/N=C/c1cccnc1)c1cc2ccccc2cc1O	-19.2% (inactive)	
CC(=O)N1c2ccc(S(=O)(=O)N3CCC(C(=O)NCc4ccc(F)cc4)CC3)cc2CC1C (stereo not drawn)	-11.9% (inactive)	
COc1ccc(NC(=O)COC(=O)C2COc3ccccc3O2)cc1 (stereo not drawn)	13.6% (inactive)	
Cc1ccc2c(c1)NCC(C(=O)NC1CCC(C)CC1)O2 (stereo not drawn)	6.84% (inactive)	
C#CCOCCOCCOCCNc1nc(N2CCN(C(=O)[C@H](CCCCN)n3cc([C@@H](N)C(C)CC)nn3)CC2)nc(N2CCN(C(=O)[C@H](Cc3ccc(O)cc3)n3cc([C@@H](N)C(C)CC)nn3)CC2)n1 (stereo partly drawn)	-1.66% (inactive)	
CN1C(C(=O)NCC2CC2)CC2Cn3c(nc4ccccc43)C21 (stereo not drawn)	-5.86% (inactive)	
Cc1cccc(N=C2NN=C(c3c[nH]c4ccccc34)CS2)c1	-13.4% (inactive)	
Cc1ccc(S(=O)(=O)NCc2csc(C)n2)c(C)c1	2.86% (inactive)	
CCOCCn1ccc2c(OCC(=O)NCc3ccc(C)cc3)cccc2c1=O	-13.9% (inactive)	
CCOc1c(Cl)cc(/C=N/O)cc1OC	-16.3% (inactive)	
CCO[C@H]1OC(C(=O)O)=C[C@@H](C2CCCCC2)[C@@H]1CCCO	4.26% (inactive)	
N#CNC1=NCN(CCc2ccccc2)CN1	-13.8% (inactive)	
CCc1c(C)n([O-])c2c([n+]1=O)CCCCC2	4.34% (inactive)	
CC(=O)c1c(C)[nH]c(C(=O)NCCCN2CCCC2)c1C	5.85% (inactive)	
COc1cc2nc(C#Cc3nc4cc(OC)c(OC)cc4[nH]3)[nH]c2cc1OC	-2.38% (inactive)	
CCOC(=O)Nc1sc(C(=O)N(C)C)c(C)c1C(=O)OCC	-18.5% (inactive)	
CSc1ccc(CCNC(=O)CS(=O)(=O)Cc2nc(-c3ccccc3F)oc2C)cc1	-25.8% (inactive)	
Cc1nc(C(F)(F)F)ccc1C(=O)N1CCC1(C)C(=O)NS(=O)(=O)c1ccc(F)cc1F (stereo not drawn)	11.3% (inactive)	

SMILES	activity change, negative = growth inhibition	Potency
Cc1ccc(S(=O)(=O)N2[C@@H](c3cccc(Cl)c3)C(C(=O)O)=CC[C@H]2c2ccc(Cl)c(Cl)c2)cc1	-23.6% (inactive)	
COc1ccccc1N1CCN(/N=C\C(Br)=C\c2ccccc2)CC1		7.31 µM (active)
Cc1cc(C)cc(Oc2c(C(F)(F)F)oc3cc(OCC(=O)O)ccc3c2=O)c1	-19% (inactive)	
c1ccc(-c2cc(-c3nnc4sc(-c5ccccn5)nn34)[nH]n2)cc1		13 µM (active)
CCOC(=O)Nc1ccccc1N1C(=O)c2ccccc2C1=O	7.52% (inactive)	
Cc1cc(C)c(NC(=O)c2cc3sc(Cl)cc3n2C)c(C)c1	-14.2% (inactive)	
CCOc1cc(/C=N/Nc2cc(C)nc3ccc(C)cc23)ccc1O		25.9 µM (active)
Cc1ccc(C)c(Cn2c(CCCNC(=O)C3CCCCC3)nc3ccccc32)c1		16.4 µM (active)
CCCCN(C(=O)CSCc1ccc(C)cc1)c1c(N)n(Cc2ccccc2)c(=O)[nH]c1=O		25.9 µM (active)
CC1(C)CC(N2CCN(C(c3ccccc3)c3ccccc3)CC2)=CC(=[N+]2CCCCC2)C1		0.164 µM (active)
CC(=O)Oc1ccc(C)cc1N1C(=O)c2ccc(C(=O)O)cc2C1=O	-15.5% (inactive)	
Cc1ccc(NC(=O)Cn2nnc3sc4c(c3c2=O)CCC(C)C4)cc1 (stereo not drawn)	-79.2% (inactive)	
Cc1noc(C)c1S(=O)(=O)Nc1ccc(C(=O)O)cc1	-14.4% (inactive)	
CCC(=O)N1CCc2cc(Br)c(S(=O)(=O)NCCN3CCCCC3CC)cc21 (stereo not drawn)	6.25% (inactive)	
CN(C)NC(=O)C(NC(=O)c1ccc(N)cc1)C12CC3CC(CC(C3)C1)C2 (stereo not drawn)	1.51% (inactive)	
CCOC(=O)c1sc(=NC(=O)c2ccc(Br)cc2)n(C)c1C	8.68% (inactive)	
NC(=O)c1oc2ccccc2c1NC(=O)CS(=O)(=O)c1ccccc1	14.4% (inactive)	
COc1ccc(C(C(O)C(=O)c2c[nH]c3ccccc23)N2CCN(c3ccccc3)CC2)cc1 (stereo not drawn)		25.9 µM (active)
O=C1CSC(c2cccc(F)c2)N1c1ccccc1F (stereo not drawn)	-21% (inactive)	
CCOC(=O)[C@]12CCC=C1N(Cc1ccco1)C(=O)[C@H](CC(=O)N1CCSCC1)C2	-10.7% (inactive)	
CN1CCN(C(=O)Cn2c(C(F)(F)F)nc3ccccc32)CC1	-1.67% (inactive)	

SMILES	activity change, negative = growth inhibition	Potency
N#CCC(=O)NC1CCC(CC2CCC(NC(=O)CC#N)CC2)CC1 (stereo not drawn)	4.54% (inactive)	
CC1=NN(C(=O)Cc2ccc(C)cc2)C(O)(c2cccnc2)C1 (stereo not drawn)	-17.6% (inactive)	
CCOc1ncccc1C(=O)Nc1ccc(S(=O)(=O)Nc2nc(C)cc(C)n2)cc1	-3.56% (inactive)	
COCCn1c(=O)c(CCc2ccccc2)nc2cncnc21	22.6% (inactive)	
CCc1nc2cccnc2n1-c1ccc(C(=O)O)cc1	7.89% (inactive)	
Cc1ccc(CCNC(=O)c2ccc(CS(=O)(=O)Cc3cccc(C)c3)o2)cc1		18.4 µM (active)
COC(=O)CSc1nc(C)c2ccc(OC)cc2n1	-3.51% (inactive)	
NS(=O)(=O)c1ccc(Nc2nc(-c3ccccc3)cs2)cc1	-16.9% (inactive)	
CC1(C)CC(=O)C=C(NCCCN2CCCC2=O)C1	-2.96% (inactive)	
CCOC(=O)c1ccc(NC(=O)CSc2nc3c([nH]c4ccccc43)c(=O)n2C)cc1		9.2 µM (active)
CCOC(=O)N1CCC(N2Cc3cccc(C(=O)Nc4c(C)cccc4CC)c3C2=O)CC1		23.1 µM (active)
Cn1c(N)cc(-c2ccc(F)cc2)c(C#N)c1=O	8.99% (inactive)	
COc1ccccc1NC(=O)c1ccc2nc(N3C(=O)CCC3=O)sc2c1	-2.13% (inactive)	
CCOC(=O)C1CCN(C(c2ccc(F)cc2)c2sc3nc(-c4ccco4)nn3c2O)CC1 (stereo not drawn)	-15.8% (inactive)	
CC1(C(=O)Nc2cccc3cccnc23)CCN1C(=O)CCC1CCCC1 (stereo not drawn)		16.4 µM (active)
NS(=O)(=O)c1cccc(NC(=O)COC(=O)/C=C/c2ccco2)c1	-3.67% (inactive)	
CCN(CC)c1ccc(NC(=O)c2ccc(Cl)nc2)cc1		2.59 µM (active)
c1ccc2c(CNn3cnnc3)cccc2c1	5.72% (inactive)	
O=C(NCc1ccccc1Cl)C1CCN(S(=O)(=O)N2CCOCC2)CC1	-4.3% (inactive)	
Cc1ccc(C(=O)O)cc1N1C(=O)CCCC1=O	-2.9% (inactive)	
CCc1c(-c2ccc(F)cc2)ncn1Cc1cccc(-c2ccccc2)c1		11.6 µM (active)
